Assay outcomes as filed in PubChem BioAssay.
12-hLO inh = inhibitors of human 12-lipoxygenase (ALOX12) | P18054 | purified 12-hLO, xylenol orange hydroperoxide absorbance | Potency, µM (highest dose often 57.1 µM), for inactives: at the highest dose activity change, negative = inhibition, most hits filed as inhibitors | 150,000 compounds, 0.12% hits | AID 1452; active = well fitted inhibition curve with a large enough effect; inconclusive = small, poorly fitted or top-dose-only effect; also: potency is read from the fitted curve at half-maximal effect; nearly all actives have a fitted effect of over 55% in size
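Hydroperoxide output read as Fe(III)-xylenol orange absorbance, 573-to-405 nm ratio, after 30 min reaction with 40 uM arachidonic acid. Enzyme: 150 nM purified human 12hLO, 15 min compound preincubation; 25 mM Hepes pH 7.0, room temperature.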
ALDH1A1 block = blocks purified human ALDH1A1 activity | AID 1030 | Potency, µM (top dose mostly 75.3 µM), for the others: at the top dose activity, negative = inhibition, actives largely listed as inhibitors | 220,000 compounds, 7.3% hits | P00352 | Purified ALDH1A1, NADH fluorescence, propionaldehyde substrate;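 also: potency is read from the fitted curve at half-maximal effect; plate controls were no enzyme wells and a reference inhibitor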
PNC assembly inh = inhibitors of perinucleolar compartment assembly | PC3M PTB-GFP, PNC prevalence imaging, 16 h; hits give low values | activity change (PNC), negative = inhibition, % at 10 µM | 140,000 compounds, 3.1% hits;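 active = readout at or below -70, meaning at least 70% loss of cells showing the perinucleolar compartment, a nuclear body marking cancer cells; inconclusive = readout between -30 and a set limit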;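 also: plate controls were DMSO wells for no effect and camptothecin positive control wells for full effect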
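Compounds are pinned in duplicate onto adhered PC3M cells stably expressing GFP-tagged PTB and incubated 16 h at 37 C. Cells are then fixed, nuclei stained with Hoechst, and PNC-positive cells counted.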
HPGD inh = HPGD (human) dehydrogenase inhibition; AID 894; P15428; purified HPGD, NADH fluorescence kinetic, PGE2 substrate; Potency, µM, inactives show at the highest dose activity change, negative = inhibition, actives largely listed as inhibitors; 150,000 compounds, 4.3% hits; also: potency is read from the fitted curve at half-maximal effect
Target sequence (P15428 whole entry, looked up): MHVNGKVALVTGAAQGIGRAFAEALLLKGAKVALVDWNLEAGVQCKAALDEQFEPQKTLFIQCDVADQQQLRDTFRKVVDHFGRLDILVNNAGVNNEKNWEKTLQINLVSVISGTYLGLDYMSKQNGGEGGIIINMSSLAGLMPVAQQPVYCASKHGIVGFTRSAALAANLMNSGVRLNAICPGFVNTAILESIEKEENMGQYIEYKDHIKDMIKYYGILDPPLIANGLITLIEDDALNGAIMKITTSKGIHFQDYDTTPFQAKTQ
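NADH formation kinetics: reaction with 30 uM PGE2 and 1 mM NAD+ (final), 20 nM enzyme, Tris-HCl pH 8 with Tween 20, after 15 min compound preincubation at room temperature. Fluorescence change, last versus first of five reads.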
LMNA splice mod = modulators of lamin A splicing; HeLa LMNA splicing GFP/RFP minigene ratio, 48 h; Potency, µM (titrated, usually from 46.1 µM), without a hit: at the highest dose ratio change, negative = inhibition, hits mostly inhibitors; 200,000 compounds, 0.01% hits; active = well fitted inhibition curve with a large enough effect in the signal ratio, with a control signal flat, not every such curve was filed as active; inconclusive = small, poorly fitted or top-dose-only effect, or effect the other way, or a change in a side signal; the % refers to the signal ratio; also: potency is read from the fitted curve at half-maximal effect
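S3 HeLa cells stably expressing lamin A-EGFP splicing minigene plus DsRed2, 600 cells/well, 48 h compound exposure at 37C. Laser-scanning cytometry; analysed as GFP (500-530 nm)/RFP (575-640 nm) total intensity ratio; 0.5% DMSO vehicle.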
* hit, by the source's call; ? = inconclusive; nt = no result shown; ! = a repeat was not active; [ ] = remark or other dose. Sampled rows, rich in hits. Any-hit rate of the full collection: about 10%. Unless noted, calls follow the shape of the dose curve; as a rule, active = well fitted inhibition curve with a large enough effect (not every such curve was filed as active); inconclusive = small, poorly fitted or top-dose-only effect, or another doubt; inactive = no such curve, though single readings can be large or run the other way. Unless noted, % is scaled to controls: 0 for no effect and ±100 for the full control effect.

SMILES	12-hLO inh	ALDH1A1 block	PNC assembly inh	HPGD inh	LMNA splice mod
O=C(O)C[C@H]1OCC=C2CN3CC[C@@]45C6=CC(=O)C(=O)C([N+](=O)[O-])=C6N[C@H]4[C@H]1[C@H]2C[C@@H]35	-2.6%[11.4 µM]	-5.9%[13.5 µM]	nt	-4.8%	nt
O=C(O)c1ccccc1Nc1cccc(C(F)(F)F)c1	-12.4%	8.7%	15.6	28.2µM*!	?
c1csc(CN2CC[C@@]3(CCCNC3)C2)n1	1.9%	22.4µM*	nt	-13.0%	nt
CC[n+]1c(/C=C/N(C)c2ccccc2)sc2ccc(Cl)cc21	-11.2%	15.8µM*	5.6	-23.3%	?
CN1C(=O)C(=Cc2ccc(N3CCOCC3)c([N+](=O)[O-])c2)C(=O)N(C)C1=O	nt	?	nt	nt	6.1%[9.22 µM]
C[C@]1(O)CC[C@H]2[C@@H]3[C@@H](O)CC4=CC(=O)CC[C@@]4(C)[C@H]3CC[C@]21C	3.7%[11.4 µM]	20.2%[13.5 µM]	nt	-3.4%	nt
CN(C)[C@@H]1C(=O)C(C(N)=O)=C(O)[C@]2(O)C(=O)C3=C(O)c4c(O)cccc4[C@](C)(O)[C@H]3C[C@@H]12	-3.9%[11.4 µM]	-0.7%[13.5 µM]	nt	-29.2%	nt
Cc1ccc(N2C(=O)NC(=O)/C(=C\c3ccc([N+](=O)[O-])o3)C2=O)cc1	nt	?	nt	nt	8.4%[46 µM]
CC(C)c1ccc(N2C(=O)NC(=O)/C(=C\C=C\c3ccco3)C2=O)cc1	nt	21.5%	nt	nt	nt
CC(=O)c1ccc(Oc2ccc(C(=O)c3ccc(C)c(C)c3)cc2[N+](=O)[O-])cc1	3.1%	0.794µM*	?	7.08µM*	?
CCCCn1c(O)c(C(CC)=Nc2ccc(OC)cc2OC)c(=O)[nH]c1=O	-14.2%	4.8%	41.3	15.8µM*	?
O=C1NC(=O)N(c2cccc(Cl)c2)C(=O)/C1=C\c1ccc(Sc2nc3ccccc3[nH]2)o1	?	22.4µM*	1.3	7.94µM*	-4.5%
Cc1cc(C)cc(N2C(=O)NC(=O)/C(=C\c3cccn3-c3ccc(Cl)cc3)C2=O)c1	?	?	?	?	-0.7%
NCCc1c[nH]c2ccc(OC(=O)C(=O)O)cc12	1.8%[11.4 µM]	-15.8%[13.5 µM]	nt	-12.9%	nt
Cc1cc(C)cc(N2C(=O)NC(=O)/C(=C\c3cccn3-c3ccccc3)C2=O)c1	2.0%	-7.5%	?	7.08µM*	?
CC(=O)NNc1ccccc1	5.3%	-5.1%	nt	-2.4%	nt
CCCc1cc2c(n1Cc1ccco1)C(C)C1CN(C(=O)c3ccccc3)C(C)(C(=O)OC)C21 (stereo unspecified)	-5.4%	?	nt	?	nt
CN1C(=O)C(=Cc2ccc(N3CCCCC3)o2)C(=O)N(C)C1=S	-2.1%	14.1µM*	-100.0*	-22.8%	17.9%
Cc1cccc(N2C(=O)NC(=O)/C(=C/c3ccc(-c4ccc(C(=O)O)c(Cl)c4)o3)C2=O)c1	nt	3.8%	nt	nt	nt
C[C@@H]1Cc2c(Cl)cc(C(=O)N[C@@H](Cc3ccccc3)C(=O)O)c(O)c2C(=O)O1	3.1%[0.00818 µM]	?	nt	?	nt
CC(C)c1ccc(N2C(=O)NC(=O)/C(=C\c3cnc(-c4ccccc4)nc3)C2=O)cc1	-4.0%	7.08µM*	?	25.1µM*	11.9%
O=C1NC(=O)N(Cc2ccc(F)cc2)C(=O)/C1=C\c1ccc(N2CCCC2)cc1	nt	0.251µM*	nt	nt	nt
NC1=NC([S][Hg][c]2ccc(N)cc2)c2ncn([C@@H]3O[C@H](CO)[C@@H](O)[C@@H]3O)c2N1 (stereo partly specified)	nt	0.1µM*	nt	0.0501µM*	nt
C/C=C\c1ccc(OC)cc1	0.5%	-5.1%	nt	-0.4%	?
Cc1ccc(N2C(=O)NC(=O)/C(=C\c3ccsc3)C2=O)cc1C	-1.9%	-6.9%	?	31.6µM*	-10.7%
SMILES	12-hLO inh	ALDH1A1 block	PNC assembly inh	HPGD inh	LMNA splice mod
O=C1c2ccccc2C(=O)c2ccccc21	0.7%	1.3%	nt	-5.2%	-20.6%
Cc1onc(-c2ccccc2)c1C(=O)N[C@@H]1C(=O)N2[C@@H]1SC(C)(C)[C@@H]2C(=O)O	-1.6%	?	29.5	0.3%	-8.8%
OC[C@@H]1CCCN2CCCC[C@@H]12	-0.2%	2.2%	nt	-3.6%	nt
c1cc2c(cc1[C@H]1OC[C@@H]3[C@H]1CO[C@H]3c1ccc3c(c1)OCO3)OCO2	-2.3%	-1.4%	nt	-20.9%	nt
O=C1NC(=O)N(c2ccc3c(c2)OCO3)C(=O)/C1=C\c1ccc(-c2ccccc2C(=O)O)o1	nt	-14.4%	nt	nt	-14.8%[46 µM]
C=C(Cl)Cl	2.1%	-5.5%	nt	-4.5%	nt
O=C(CCl)NN=C(c1ccccc1)c1ccccc1	nt	0.0126µM*	nt	nt	-4.7%[46 µM]
S=C1NCCN1	0.2%	6.2%	-84.5*	-11.4%	1.4%
CN1C(=O)C(=Cc2ccc(N3CCCCCC3)cc2)C(=O)N(C)C1=O	nt	0.112µM*	nt	nt	nt
